Data taken from PubChem BioAssay (NCATS).
Inconclusive results are not listed. The source made the active and inactive calls. Calls come from the whole dose curve; as a rule, active = well fitted cell-killing curve with a large enough effect; inconclusive = small, poorly fitted or top-dose-only effect, or effect the other way; inactive = flat fitted curve, though single readings scatter.

Assay: Identifying Small Molecule Inhibitors of Pancreatic Cancer Stem Cells (SN12C, Spheroid) (AID 1259360);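 for viability (% of control): 100% = DMSO-treated cells and 0% = wells without cells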
Conditions: Potency: SN12C spheroid viability; series mostly up to 46.1 µM; viability (% of control): at the top concentration
Excerpt: Progenitor-like cancer cells, often referred to as cancer stem cells (CSC), are believed to be the drivers of therapeutic resistance and rapid recurrence. CSCs are postulated to reside in specific niches characterized by low oxygen tension, limited nutrient supply, and high redox load. Selectively targeting CSC, alone or in combination with cytotoxic agents, as a means to produce durable remissions is an appealing concept. Modeling these cells in in vitro setting is an important step in finding new therapies and/or targets. Multiple reports highlight that forcing cells in culture into 3-dimensionaly architectures (spheroids) re-establishes key progenitor-like transcriptional signatures. Pancreatic cancer is among the diseases with the most dismal outlook which is driven, largely, by recurance following front-line therapies. […] In hopes of deriving new insight into the targeting of these pancreatic CSCs we examined three established pancreatic cancer cell lines in cytotoxicity assays versus a collection of approved and investigational drugs. Importantly, we screened these lines as traditional monolayer (2D) and spheroid (3D) formats to gain an appreciation of agents with differential activity.
Multicellular tumor spheroids from Panc1, MiaPaCa-2, and the primary low-passage tissue culture line SB.06 were seeded in stem cell media (SCM) in nonadherent 6-well plates coated with hydrogel (Corning Life Sciences, Chelmsford, Mass) and pancreatic spheres generated for 14 days before screening. Cells were seeded into 1536-well solid-bottom white tissue culture treated Greiner Bio One Plates (789173-F) using a MultiDrop Combi (Thermofisher Scientific) dispenser and a small sterile cassette. One column was media alone to be used as a :"no cells" control. The plates were then covered with sterilized stainless steel gasketed lids from Kalypsys. After allowing cells to attach for 4 hours, 23 nL of test compound or control (negative control DMSO and positive control 9.2 uM Bortezomib-final) were added from a 1536-well polypropylene compound source plate to each well using a 1536 head pin tool from Kalypsys. Cells were then incubated for 48 hours at 37C, 95% relative humidity and 5% CO2. After 48 hours, plates were removed from the incubator and 3 uL of CellTiter-Glo (Promega) was added using an Aurora Flying Reagent Dispenser Bioraptor. Plates were incubated at room temperature for 10 minutes prior to reading the luminescence on the Viewlux (PerkinElmer). The relative luciferase units are used to calculate the percent activity using the activity of DMSO in the cells and no cells columns for normalization of no inhibition and full inhibition respectively.
Potency is the fitted concentration of half-maximal effect.

Structure (SMILES)	viability (% of control)	Potency
COc1ccc2nc(S(=O)Cc3ncc(C)c(OC)c3C)[nH]c2c1 (stereo not given)	78.9% (inactive)	
C[C@]12CCC(=O)C=C1CC[C@@H]1[C@@H]2[C@@H](O)C[C@@]2(C)[C@H]1CC[C@]2(O)C(=O)CO	92.1% (inactive)	
Cc1n[nH]c(C)c1Cc1sc2c(c1C(=O)N1C[C@H](O)CO1)c(=O)n(C)c(=O)n2CC(C)C	115% (inactive)	
CCOc1cc(C(=O)Nc2ccc(Cl)c(-c3nc4ccccc4[nH]3)c2)cc(OCC)c1OCC	84.4% (inactive)	
O=C(O)c1ccc(-c2c[nH]c3ccc(-c4ccccc4)cc23)cc1C1CCCC1	75.6% (inactive)	
Cc1[nH]c(=O)c(C#N)cc1-c1ccc2nccn2c1	107% (inactive)	
CCC(C)N(C)C(=O)c1cc2ccccc2c(-c2ccccc2Cl)n1 (stereo not given)	89.3% (inactive)	
O=C(c1cc(Cc2n[nH]c(=O)c3ccccc23)ccc1F)N1CCN(C(=O)C2CC2)CC1		18.7 µM (active)
COc1ccc(CCN2CCN(CCCc3ccccc3)CC2)cc1OC		13.2 µM (active)
CCN(CCCO)CCCOc1ccc2c(Nc3cc(CC(=O)Nc4cccc(F)c4)[nH]n3)ncnc2c1	112% (inactive)	
COc1cc(F)c(F)c(Nc2ccc(I)cc2F)c1NS(=O)(=O)C1(C[C@H](O)CO)CC1	91.4% (inactive)	
Cc1cc(SCc2sc(-c3ccc(C(F)(F)F)cc3)nc2C)ccc1OCC(=O)O	110% (inactive)	
NC(=O)c1ccc(I)c([N+](=O)[O-])c1	109% (inactive)	
CC(C)C[C@H](NC(=O)[C@@H](O)[C@H](N)Cc1ccccc1)C(=O)O	99.8% (inactive)	
COc1cccc2cc(-c3nc(C4CCC(C(=O)O)CC4)n4ncnc(N)c34)[nH]c12 (stereo not given)		0.372 µM (active)
S=C(NCc1ccc2c(c1)OCO2)N1CCN(c2ncnc3c2oc2ccccc23)CC1		14.8 µM (active)
CCN(CC)CCCC(C)Nc1nc(C)cc(Nc2ccc3nc(C)cc(N)c3c2)n1 (stereo not given)	73.5% (inactive)	
COc1ccc(COc2cc3oc(=O)c4cc(C(C)O)ccc4c3cc2OC)cc1 (stereo not given)	99.6% (inactive)	
CCN(c1ccccc1)c1cc(NC)[n+](C)c(C)n1	105% (inactive)	
CC1(C)CNc2cc(NC(=O)c3cccnc3NCc3ccncc3)ccc21	104% (inactive)	

Structure (SMILES)	viability (% of control)	Potency
CC(C)OC(=O)C1=CN(C(=O)c2ccc(F)c(F)c2)CC(C)(C)c2c1[nH]c1ccccc21	89.5% (inactive)	
Cc1cccc(-c2[nH]c(C(C)(C)C)nc2-c2ccc3nccnc3c2)n1	110% (inactive)	
CNC(=O)c1ccc(C)c(-n2c(C)cc(OCc3ccc(F)cc3F)c(Br)c2=O)c1		4.69 µM (active)
CN([C@@H](Cc1ccc(OS(=O)(=O)c2cccc3cnccc23)cc1)C(=O)N1CCN(c2ccccc2)CC1)S(=O)(=O)c1cccc2cnccc12	84.2% (inactive)	
Cc1cc2c(F)c(Oc3ncnn4cc(OC[C@@H](C)O)c(C)c34)ccc2[nH]1	102% (inactive)	
COc1ccc(-c2c(-c3ccc(O)cc3O)n[nH]c2C)cc1	95.3% (inactive)	
COc1cc(Nc2ncc3c(n2)-c2ccc(Cl)cc2C(c2c(F)cccc2OC)=NC3)ccc1C(=O)O	79.5% (inactive)	
CCCc1nc2c(C)cc(-c3nc4ccccc4n3C)cc2n1Cc1ccc(-c2ccccc2C(=O)O)cc1	119% (inactive)	
O=C(C=Cc1ccc(/C=C/C(=O)Nc2ccc(C3=NCCN3)cc2)cc1)Nc1ccc(C2=NCCN2)cc1	95.3% (inactive)	
Cc1c(CCOc2ccc(C(=O)O)cc2)c2cc(Cl)ccc2n1C(c1ccccc1)c1ccccc1	99.8% (inactive)	
CN(C(=O)c1ccc(F)cc1C(F)(F)F)C1CCN(c2nnc(-c3ccnn3C)c3ccccc23)CC1	83.6% (inactive)	
Cc1ccnc(NS(=O)(=O)c2ccc(NC(=O)Nc3ccc(S(=O)(=O)Nc4nccc(C)n4)cc3)cc2)n1		18.7 µM (active)
CCCn1c(=O)c2[nH]c(C34CC5CC3C[C@@H](C5)C4)nc2n(CCC)c1=O	78.7% (inactive)	
O=S(=O)(N=Cc1c(O)ccc2ccccc12)c1cccs1	90.2% (inactive)	
CC(C)(N)C(=O)N[C@H](COCc1ccccc1)C(=O)N1CCC2(CC1)CN(S(C)(=O)=O)c1ccccc12	97.1% (inactive)	
Cc1cc(-c2ccc(CC(=O)Nc3ccc(-c4cccnc4)cc3)cc2)ccn1	95% (inactive)	
Cc1c(C)c2c(c(C)c1O)CCC(C)(COc1ccc(CC3SC(=O)NC3=O)cc1)O2 (stereo not given)	97.2% (inactive)	
CCOc1cc(C=C2C(=O)N(c3ccccc3)N=C2C)cc(Cl)c1OCC(=O)OC	94.4% (inactive)	
CC(=O)NC(C)c1ccc(Oc2ccc(OC(C)C)cc2)cc1 (stereo not given)	92.6% (inactive)	
Cc1ccccc1C(C(=O)NC1CCCC1)N(C(=O)Cn1cnc2ccccc21)c1cccc(F)c1 (stereo not given)	105% (inactive)	
